Data as given in PubChem BioAssay (NCI).
About 83,000 compounds went through this panel and 20% of them were active in at least one assay; those are over-represented in the sample as a whole.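 In brief: 96-well plates, 48 h treatment, single concentration, percent growth endpoint.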 A number with no mark means an inactive call. Active and inactive are the calls of the source.

Each compound was assayed on HCT-15 colon (assay: NCI-60 one-dose screen, 48 h (100 = growth as untreated, 0 = no growth, -100 = all killed)). Conditions: 10 µM unless noted.
Procedure: Growth inhibition of the HCT-15 human tumor cell line is measured as a screen for anti-cancer activity. Cells are grown in 96 well plates and exposed to the test compound for 48 hours. Compounds are tested at a single concentration, which is 10^-5 M for most compounds. The reported endpoint is percent growth (GI% or GIPRCNT), where numbers from 0 - 100% represent growth inhibition, and numbers from -100% - 0 represent cell death. For example, a value of 40 represents 60% growth inhibition. A value of 0 means no net growth occurred over the course of the experiment. A value of -40 indicates 40% of cells at the beginning of the experiment died by the end of the experiment. A value of -100 means all cells are dead at the end of the experiment.
NCI-60 Human Tumor Cell Lines Screen was performed using the standard one-dose NCI protocol, which is described in more detail at https://dtp.cancer.gov/discovery_development/nci-60/default.htm.
Compounds with GIPRCNT values below 10 were considered active. Activity score was based on GIPRCNT using the following formula: […]
Score is 0 for GIPRCNT values of 100 or above, 50 for GIPRCNT values of 0, and 100 for GIPRCNT values of -100.

Row | Structure (SMILES) | growth
1 | CC(=O)Nc1ccc(S(=O)(=O)Nc2ccc(-c3ccc4c(c3)NC(=O)/C4=C\c3ccc[nH]3)cc2)cc1 | 98.3%
2 | CS(=O)(=O)c1ccc(-n2nc(C(=O)NCc3ccccc3)cc2-c2ccc(Cl)cc2)cc1 | 66.3%
3 | COc1ccc(S(=O)(=O)Nc2ccc(-c3ccc4c(c3)NC(=O)/C4=C\c3ccc[nH]3)cc2)cc1OC | 41.4%
4 | COC(=O)c1cc(C(=O)C(C)(C)C)n2c3ccccc3c3ccccc3c12 | 65.6%
5 | COc1ccc(-c2nc3ccc(-c4nnc(SCc5ccccc5)o4)cc3[nH]2)cc1OC | 35.6%
6 | N#Cc1c(-c2ccc(F)cc2)nc(SCc2ccccc2)nc1N1CCNCC1 | -87.9% (active)
7 | N#Cc1c(NC(=O)N2CCOCC2)n(-c2ccc(OC(F)(F)F)cc2)c2cc(F)ccc12 | 95.5%
8 | Fc1cccc(CNc2nc(SCCN3CCOCC3)nc3c2cnn3CC(Cl)c2ccc(Br)cc2)c1 (stereo not given) | -64.7% (active)
9 | COc1ccc(CCC2NCCc3c(Br)c4c(c(OC)c32)OCO4)cc1 (stereo not given) | 7.93% (active)
10 | CCCCCCCCc1ccc(C(=O)Nc2ccc(C)cc2C(=O)O)cc1 | 53.2%
11 | Cc1nc2sccn2c1-c1nnc(SCC(C)C)o1 | 77.2%
12 | CN1CCN(C(=O)CCN(C(=O)Oc2cc3c(c4ccccc24)[C@H](CCl)CN3C(=O)c2cc3cc(OCCCN4CCC4)ccc3[nH]2)[C@H]2CCSSC2)CC1 | -37% (active)
13 | ClC(Cn1ncc2c(Nc3cccc(Br)c3)nc(SCCN3CCOCC3)nc21)c1ccc(Br)cc1 (stereo not given) | -76.9% (active)
14 | Cc1cccc(/C=C/c2ccc(NC(=S)NCCCCN(C)C)cc2)c1 | -99.4% (active)
15 | COC(=O)c1c(C(=O)OC)c2c3ccccc3c3ccccc3n2c1C(=O)C(F)(F)F | 101%
16 | NC(=Nc1ccc(OCCCCCCCCn2cnnn2)cc1)c1ccccc1 | 14.6%
17 | COC(=O)c1cc(C(=O)C(Br)Br)n2c1ccc1c3ccccc3ccc12 | 34.2%
18 | CN1CCN(c2ccc3c4c(cccc24)C(=O)N(c2cccc(-c4nn(-c5ccccc5)cc4-c4nc5ccccc5s4)c2)C3=O)CC1 | 10.2%
19 | Cc1ccc2c(c1)/C(=C/C(=O)c1cc3ccccc3oc1=O)C(=O)N2 | -20.4% (active)
20 | Nc1nn2c(-c3cc4cc(Br)ccc4oc3=O)ccnc2c1N=Nc1ccc(Br)cc1 | 31.8%

Row | Structure (SMILES) | growth
21 | CC1=C(C(=O)Nc2ccccc2)C(c2cccc(Cl)c2Cl)n2c(nc3ccccc32)N1 (stereo not given) | 35.5%
22 | Cc1[nH]nc2ccc3nc(-c4cnn(CCO)c4)c4c(c3c12)CCCC4 | 23.3%
23 | Oc1ccc(F)c(Nc2nc(SCCN3CCOCC3)nc3c2cnn3CC(Cl)c2ccc(Br)cc2)c1 (stereo not given) | 1.07% (active)
24 | CN(C)c1nc(NCCNS(=O)(=O)c2ccc(C(=O)/C=C/c3ccc(F)cc3)cc2)nc(N2CCOCC2)n1 | -29.8% (active)
25 | COc1cc(NC(=O)C(C)C)ccc1C(=O)NC(=S)Nc1ccc(S(N)(=O)=O)cc1 | 108%
26 | CS(=O)(=O)Nc1cc(-c2ccc3ncnc(Nc4ccc(OCc5cccnc5)c(Cl)c4)c3c2)cnc1Cl | 13.1%
27 | N#Cc1cc(-c2ccnc(Nc3ccc(N4CCN(C5COC5)CC4)cc3)n2)ccc1N1CCCC1 | 41.9%
28 | CS(=O)(=O)Nc1cncc(-c2ccc3ncnc(NCc4ccccc4)c3c2)c1 | 64.3%
29 | CCN1CCN(Cc2ccc(C(=O)Nc3cccc(Nc4ccc5c(OC)cccc5n4)c3)cc2C(F)(F)F)CC1 | -83.3% (active)
30 | CN1CCN(C(=O)Oc2cc3c(c4ccccc24)[C@H](CCl)CN3C(=O)c2cc3cc(OCCCN4CCC4)ccc3[nH]2)[C@@H]2CSSC[C@H]21 | 2.11% (active)
31 | O=C(Nc1ccc(-c2ccc3c(c2)NC(=O)/C3=C\c2ccc[nH]2)cc1)Nc1ccc(Cl)c(C(F)(F)F)c1 | 26.5%
32 | CN1CCN(CCS(=O)(=O)Nc2cc(-c3ccc4ncnc(Nc5ccc(F)c(Cl)c5)c4c3)cnc2Cl)CC1 | 24.5%
33 | Cc1ccc(/C=C/C(=O)c2ccc(S(=O)(=O)NCCNc3nc(N(C)C)nc(N4CCOCC4)n3)cc2)cc1 | 46.1%
34 | COC(=O)c1c(C(=O)OC)c2ccc3c4ccccc4ccc3n2c1C(=O)C(C)Br (stereo not given) | 9.95% (active)
35 | Oc1ccc(Cl)c(Nc2nc(SCCN3CCOCC3)nc3c2cnn3CC(Cl)c2ccc(Br)cc2)c1 (stereo not given) | 8.41% (active)
36 | CCCCCCCCc1cccc(CC(=O)Nc2ccc(C)cc2C(=O)O)c1 | 13.2% [25 µM]
37 | O=C(NNC(=O)c1ccc(OCc2nc3ccc(Cl)cc3[nH]2)cc1)Nc1ccc(Cl)c(Cl)c1 | 98.9%
38 | O=C(N/N=C/c1ccc(B(O)O)s1)c1[nH]c2ccc(Br)cc2c1-c1ccccc1 | -92.4% (active)
39 | Cc1ccc(S(=O)(=O)Nc2ccc(-c3ccc4c(c3)NC(=O)/C4=C\c3ccc[nH]3)cc2)cc1 | 68.7%
40 | O=C(NN1C(=O)/C(=C/C=C/c2ccc([N+](=O)[O-])o2)SC1=S)c1ccncc1 | -78.9% (active)
